# Results from PubChem BioAssay (Tox21).
# Inconclusive results are not listed. Values without a mark were called inactive. Activity calls are given as the source filed them. The call rests on the fitted dose curve.
# Assay: qHTS assay to identify small molecule agonists of the AP-1 signaling pathway (AID 1159526)
# Conditions: ME-180 (cervical carcinoma) AP-1-bla reporter, beta-lactamase FRET ratio, 5 h; series mostly up to 76.8 µM; activation: at the top concentration
# On the % scale 0 is the no-effect control and ±100 the full control effect.
Compound,outcome,activation [%]
COc1ccc(C=O)cc1,inactive,–
Nn1cnnc1,inactive,–
O=C(CCl)c1ccccc1,–,1.76
C=CCc1ccc2c(c1)OCO2,inactive,–
CCC(C)(c1ccc(O)cc1)c1ccc(O)cc1,–,9.99
Cc1cc(C)cc(C)c1,inactive,–
N#CCCCl,inactive,–
